Measured values: PubChem BioAssay AID1159580 (chemical genetic matrix, 2015)
Screen size: about 5,500 compounds; about 2,000 (36%) were called active. Roughly 18% stayed inconclusive and do not appear here. Cut-off read from the data, not from the text of the source: active = normalized growth mostly below about 0.91 (no sharp cut-off); inconclusive = no clear call, values can overlap the other calls; inactive = mostly above about 0.92. The list shows a part of the results.

Assay: chemical genetic growth profiling, strain panel (AID 1159580);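 note: tested at 20 µM; growth read once vehicle control cultures reached saturation at 30 °C; 1 = growth at the plate median or of vehicle wells; lower values mean less growth of the strain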
Conditions: S. cerevisiae deletion strains, growth OD

Measured: normalized growth

O=c1c(-c2ccc3c(c2)OCO3)coc2cc(O)ccc12
inactive: locus YAL013W, strain DEP1, stronger effect = lower value 1 | locus YAL021C, strain ccr4, stronger effect = lower value 0.994 | locus YAL026C, strain drs2, stronger effect = lower value 1 | locus YAL030W, strain snc1, stronger effect = lower value 0.991 | locus YBL061C, strain skt5, stronger effect = lower value 0.99 | locus YBR009C, strain hhf1, stronger effect = lower value 0.978 | locus YBR021W, strain FUR4, stronger effect = lower value 0.991 | locus YBR023C, strain chs3, stronger effect = lower value 0.996 | locus YBR171W, strain sec66, stronger effect = lower value 1 | locus YBR229C, strain ROT2, stronger effect = lower value 0.989 | locus YBR231C, strain swc5, stronger effect = lower value 0.985 | locus YBR279W, strain paf1, stronger effect = lower value 0.994 | locus YCL011C, strain gbp2, stronger effect = lower value 0.999 | locus YCL016C, strain dcc1, stronger effect = lower value 0.993 | locus YCL029C, strain bik1, stronger effect = lower value 0.969 | locus YCL061C, strain MRC1, stronger effect = lower value 0.998 | locus YCL069W, strain vba3, stronger effect = lower value 1 | locus YCR088W, strain abp1, stronger effect = lower value 0.998 | locus YDL005C, strain med2, stronger effect = lower value 0.984 | locus YDL035C, strain GPR1, stronger effect = lower value 1 | locus YDL040C, strain nat1, stronger effect = lower value 0.993 | locus YDL074C, strain BRE1, stronger effect = lower value 1.04 | locus YDL101C, strain DUN1, stronger effect = lower value 0.998 | locus YDL134C, strain PPH21, stronger effect = lower value 1 | locus YDL185W, strain tfp1, stronger effect = lower value 0.981 | locus YDL192W, strain arf1, stronger effect = lower value 0.977 | locus YDR001C, strain nth1, stronger effect = lower value 1.01 | locus YDR069C, strain doa4, stronger effect = lower value 0.977 | locus YDR101C, strain arx1, stronger effect = lower value 0.98 | locus YDR137W, strain rgp1, stronger effect = lower value 0.979 | locus YDR150W, strain NUM1, stronger effect = lower value 0.995 | locus YDR159W, strain sac3, stronger effect = lower value 0.96 | locus YDR162C, strain NBP2, stronger effect = lower value 1.01 | locus YDR195W, strain ref2 0.957 | locus YDR297W, strain sur2, stronger effect = lower value 0.989 | locus YDR318W, strain mcm21, stronger effect = lower value 0.972 | locus YDR334W, strain swr1, stronger effect = lower value 1 | locus YDR335W, strain msn5, stronger effect = lower value 1 | locus YDR388W, stronger effect = lower value 0.973 | locus YDR392W, strain spt3, stronger effect = lower value 0.919 | locus YDR502C, strain sam2, stronger effect = lower value 0.992 | locus YEL003W, strain gim4, stronger effect = lower value 1 | locus YEL037C, strain rad23, stronger effect = lower value 1 | locus YEL061C, strain CIN8 (second series), stronger effect = lower value 1.01 | locus YEL061C, strain CIN8, stronger effect = lower value 0.998 | locus YER015W, strain faa2, stronger effect = lower value 0.99 | locus YER016W, strain bim1, stronger effect = lower value 0.988 | locus YER110C, stronger effect = lower value 0.979 | locus YER111C, strain swi4, stronger effect = lower value 1 | locus YER155C, strain BEM2 (second series), stronger effect = lower value 0.974 | locus YER155C, strain BEM2, stronger effect = lower value 0.995 | locus YER167W, strain BCK2, stronger effect = lower value 0.983 | locus YFR010W, strain ubp6, stronger effect = lower value 1 | locus YGL078C, strain dbp3, stronger effect = lower value 0.98 | locus YGL086W, strain mad1, stronger effect = lower value 0.983 | locus YGL167C, strain pmr1, stronger effect = lower value 0.988 | locus YGL173C, strain kem1, stronger effect = lower value 0.995 | locus YGL227W, strain vid30, stronger effect = lower value 1 | locus YGL240W, strain doc1, stronger effect = lower value 0.952 | locus YGL248W, strain PDE1, stronger effect = lower value 0.991 | locus YGL253W, strain hxk2, stronger effect = lower value 1 | locus YGR078C, strain PAC10, stronger effect = lower value 1.01 | locus YGR135W, strain pre9, stronger effect = lower value 0.987 | locus YGR229C, strain SMI1, stronger effect = lower value 1.03 | locus YGR252W, strain gcn5, stronger effect = lower value 0.932 | locus YHR013C, strain ard1, stronger effect = lower value 0.96 | locus YHR027C, strain rpn1, stronger effect = lower value 0.994 | locus YHR030C, strain SLT2, stronger effect = lower value 0.998 | locus YHR079C, strain IRE1 (second series), stronger effect = lower value 0.964 | locus YHR094C, strain hxt1, stronger effect = lower value 0.981 | locus YHR129C, strain ARP1, stronger effect = lower value 1 | locus YHR142W, strain chs7, stronger effect = lower value 1.01 | locus YHR200W, strain rpn10, stronger effect = lower value 0.978 | locus YIL066C, strain RNR3, stronger effect = lower value 0.998 | locus YIL073C, strain SPO22, stronger effect = lower value 0.93 | locus YIL125W, strain kgd1, stronger effect = lower value 0.993 | locus YIR030C, strain dcg1, stronger effect = lower value 0.984 | locus YJL092W, strain hpr5, stronger effect = lower value 1.01 | locus YJL095W, strain BCK1 (second series), stronger effect = lower value 0.989 | locus YJL095W, strain BCK1, stronger effect = lower value 1.04 | locus YJL115W, strain asf1, stronger effect = lower value 0.995 | locus YJL129C, strain trk1, stronger effect = lower value 0.99 | locus YJL134W, strain LCB3, stronger effect = lower value 0.991 | locus YJL154C, strain vps35, stronger effect = lower value 1.01 | locus YJL164C, strain tpk1, stronger effect = lower value 0.979 | locus YJL166W, strain qcr8, stronger effect = lower value 0.974 | locus YJL168C, strain set2, stronger effect = lower value 0.983 | locus YJL187C, strain SWE1 (second series), stronger effect = lower value 1 | locus YJL187C, strain SWE1, stronger effect = lower value 0.987
